This is an account of results in PubChem BioAssay (NCI).

The structures appear in SMILES notation. This is part of a sample that, as a whole, favours compounds with a hit. Of some 79,000 tested, about 15% had one in any assay. A number with no mark means an inactive call. The source made the active and inactive calls. Rule as the data show it: active = growth inhibition above about 70%; inactive = the rest.

Assay [1] in a line: NCI Yeast Anticancer Drug Screen. Data for the rad50 strain (AID 155).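 Also: 0% = growth of vehicle-only cultures of the same strain.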 Particulars: S. cerevisiae rad50 strain growth inhibition, active compounds read high. The method in brief: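 Compounds were tested on a yeast strain with an engineered DNA damage repair alteration; the reported value is growth inhibition normalised to vehicle treatment.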
The nature of assay [2]: NCI Yeast Anticancer Drug Screen. Data for the mec2-1 strain (AID 157). Particulars: S. cerevisiae mec2-1 strain, active compounds read high. A digest of the protocol: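 Cells of the genetically defined mec2-1 yeast strain are incubated with test compound. Inhibition of growth is calculated against vehicle-treated controls.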
Assay [3] in a line: NCI Yeast Anticancer Drug Screen. Data for the sgs1 mgt1 strain (AID 161).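 Also: 0% = growth of cultures given vehicle only.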 Particulars: S. cerevisiae sgs1 mgt1 strain, active compounds read high. The method in brief: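 Read-out: growth inhibition vs vehicle controls. Cells: mutant yeast strain deficient in DNA damage repair.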
Assay [4] is described as follows: NCI Yeast Anticancer Drug Screen. Data for the cln2 rad14 strain (AID 165).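 Also: 0% = growth equal to vehicle treated cultures.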 The conditions noted are these: S. cerevisiae cln2 rad14 strain, active compounds read high. A digest of the protocol:
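The screen exposed genetically defined yeast (cln2 rad14) to test compounds and scored growth inhibition relative to vehicle-treated controls.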

Assay [5] is described as follows: NCI Yeast Anticancer Drug Screen. Data for the bub3 strain (AID 167). The conditions noted are these: S. cerevisiae bub3 mutant strain, active compounds read high. The method in brief:
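Growth of a checkpoint-deficient yeast mutant is measured after compound exposure. Values represent inhibition relative to vehicle.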

Assay [6] in a line: NCI Yeast Anticancer Drug Screen. Data for the mlh1 rad18 strain (AID 175). Particulars: S. cerevisiae mlh1 rad18 strain growth inhibition, active compounds read high. The method in brief:
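Compound-treated yeast growth, normalised to vehicle controls. Strain bears defined DNA repair mutations.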

Setting [7] is: at 5.0 µM (retest, dose inferred, filed as 0.5).
[8] abbreviates: at 50.0 µM (retest, dose inferred, filed as 5.0).

As to `CC1=CC(O)(c2nc3ccccc3s2)CC(C)(C)C1` (stereo not given), the growth inhibition in assay [1] (setting [7]) was 3%; in assay [1] (setting [8]), 60%; in assay [1] (at 50.0 µM), 69.7%; in assay [2] (setting [7]), 6%; in assay [2] (setting [8]), 61%; in assay [2] (at 50.0 µM) it was 56.1%. The growth inhibition in assay [3] (setting [7]) is -1%; in assay [3] (setting [8]) it was 61%; in assay [3] (at 50.0 µM) it was 64.2%; in assay [4] (setting [7]), -2%; in assay [4] (setting [8]), 51%; in assay [4] (at 50.0 µM), 47.7%. Further, the growth inhibition in assay [5] (setting [7]) is 15%; in assay [5] (setting [8]), 31%; in assay [5] (at 50.0 µM) it was 41.4%; in assay [6] (setting [7]), -2%; in assay [6] (setting [8]), 69%; in assay [6] (at 50.0 µM), 66.4%.

In the case of `COc1ccc(C(c2cc3c(cc2O)OCO3)N2CCOCC2)c(OC)c1OC` (stereo not given), the growth inhibition in assay [1] (setting [7]) is 4%; in assay [1] (setting [8]), 96% (active); in assay [1] (at 50.0 µM) it was 95.5% (active); in assay [2] (setting [7]), 4%; in assay [2] (setting [8]), 97% (active); in assay [2] (at 50.0 µM) it was 99.6% (active). The growth inhibition in assay [3] (setting [7]) is 0%; in assay [3] (setting [8]) it was 74% (active); in assay [3] (at 50.0 µM), 62.9%; in assay [4] (setting [7]), -6%; in assay [4] (setting [8]), 63%; in assay [4] (at 50.0 µM), 24.4%. The growth inhibition in assay [5] (setting [7]) is 0%; in assay [5] (setting [8]), 87% (active); in assay [5] (at 50.0 µM) it was 98.7% (active); in assay [6] (setting [7]), 2%; in assay [6] (setting [8]) it was 63%; in assay [6] (at 50.0 µM) it was 83% (active).

With `CC(=O)NNc1nc(C)c(C(=O)NNC(=O)C(=O)Nc2ccc(Cl)c([N+](=O)[O-])c2)s1`, the growth inhibition in assay [1] (setting [7]) was 34%; in assay [1] (setting [8]), 34%; in assay [1] (at 50.0 µM), 70.6% (active); in assay [2] (setting [7]), 19%; in assay [2] (setting [8]) it was 19%; in assay [2] (at 50.0 µM) it was 20.9%. Moreover, the growth inhibition is 32% in assay [3] (setting [7]); 32% in assay [3] (setting [8]); 69.2% in assay [3] (at 50.0 µM); 18% in assay [4] (setting [7]); 18% in assay [4] (setting [8]); 51.6% in assay [4] (at 50.0 µM). Further, the growth inhibition in assay [5] (setting [7]) was 19%; in assay [5] (setting [8]) it was 19%; in assay [5] (at 50.0 µM) it was 55.9%; in assay [6] (setting [7]) it was 20%; in assay [6] (setting [8]) it was 20%; in assay [6] (at 50.0 µM), 50.4%.

Consider `CCCCCC(C)NCCOC(=O)c1ccccc1` (stereo not given), for which the growth inhibition is 3% in assay [1] (setting [7]); 78% (active) in assay [1] (setting [8]); 50.8% in assay [1] (at 50.0 µM); -13% in assay [2] (setting [7]); 82% (active) in assay [2] (setting [8]); -10.7% in assay [2] (at 50.0 µM). The growth inhibition in assay [3] (setting [7]) is -8%; in assay [3] (setting [8]) it was 79% (active); in assay [3] (at 50.0 µM) it was 59.4%; in assay [4] (setting [7]), 0%; in assay [4] (setting [8]), 26%; in assay [4] (at 50.0 µM) it was 67.2%. In addition, the growth inhibition is 3% in assay [5] (setting [7]); 84% (active) in assay [5] (setting [8]); 75.5% (active) in assay [5] (at 50.0 µM); 18% in assay [6] (setting [7]); 89% (active) in assay [6] (setting [8]); 40.5% in assay [6] (at 50.0 µM).

In the case of `CC(/C=C/c1ccc(Cl)c(Cl)c1)=N\NC(N)=S`, the growth inhibition in assay [1] (setting [7]) is 37%; in assay [1] (setting [8]), 69%; in assay [1] (at 50.0 µM), 61.2%; in assay [2] (setting [7]) it was 31%; in assay [2] (setting [8]) it was 73% (active); in assay [2] (at 50.0 µM), 53.5%. The growth inhibition was 48% in assay [3] (setting [7]); 76% (active) in assay [3] (setting [8]); 82.9% (active) in assay [3] (at 50.0 µM); 39% in assay [4] (setting [7]); 41% in assay [4] (setting [8]); 77.2% (active) in assay [4] (at 50.0 µM). Moreover, the growth inhibition is 29% in assay [5] (setting [7]); 82% (active) in assay [5] (setting [8]); 64.4% in assay [5] (at 50.0 µM); 61% in assay [6] (setting [7]); 81% (active) in assay [6] (setting [8]); 80% (active) in assay [6] (at 50.0 µM).

Regarding `CN(C)Cc1ccccc1C(=O)C(=O)c1ccccc1CN(C)C`, the growth inhibition in assay [1] (setting [7]) was -9%; in assay [1] (setting [8]) it was 48%; in assay [1] (at 50.0 µM), -3.15%; in assay [2] (setting [7]) it was 1%; in assay [2] (setting [8]), 70% (active); in assay [2] (at 50.0 µM), 3%. In addition, the growth inhibition was -5% in assay [3] (setting [7]); 3% in assay [3] (setting [8]); -6.5% in assay [3] (at 50.0 µM); 9% in assay [4] (setting [7]); 0% in assay [4] (setting [8]); 46.3% in assay [4] (at 50.0 µM). In addition, the growth inhibition was 10% in assay [5] (setting [7]); 7% in assay [5] (setting [8]); 57.8% in assay [5] (at 50.0 µM); -4% in assay [6] (setting [7]); 73% (active) in assay [6] (setting [8]); 6.45% in assay [6] (at 50.0 µM).

With `C/C(=N\O)c1ccc2c3c(ccc([N+](=O)[O-])c13)CC2`, the growth inhibition in assay [1] (setting [7]) is -2%; in assay [1] (setting [8]) it was 9%; in assay [1] (at 50.0 µM), 13.2%; in assay [2] (setting [7]), -9%; in assay [2] (setting [8]), 7%; in assay [2] (at 50.0 µM) it was 29.2%. The growth inhibition in assay [3] (setting [7]) is -9%; in assay [3] (setting [8]), -2%; in assay [3] (at 50.0 µM) it was -6.4%; in assay [4] (setting [7]) it was 0%; in assay [4] (setting [8]), -5%; in assay [4] (at 50.0 µM), 34.9%. Moreover, the growth inhibition is 0% in assay [5] (setting [7]); 7% in assay [5] (setting [8]); 85.2% (active) in assay [5] (at 50.0 µM); 8% in assay [6] (setting [7]); 30% in assay [6] (setting [8]); 88.5% (active) in assay [6] (at 50.0 µM).

On to `CCCC(O)CNCc1ccc(N(C)C)cc1` (stereo not given), for which the growth inhibition in assay [1] (setting [7]) was -2%; in assay [1] (setting [8]) it was 7%; in assay [1] (at 50.0 µM), 30.1%; in assay [2] (setting [7]) it was -3%; in assay [2] (setting [8]), 6%; in assay [2] (at 50.0 µM), -4.1%. In addition, the growth inhibition in assay [3] (setting [7]) is -3%; in assay [3] (setting [8]) it was -29%; in assay [3] (at 50.0 µM), 75.6% (active); in assay [4] (setting [7]), 6%; in assay [4] (setting [8]), 3%; in assay [4] (at 50.0 µM) it was 63.9%. Further, the growth inhibition in assay [5] (setting [7]) was -1%; in assay [5] (setting [8]) it was 5%; in assay [5] (at 50.0 µM) it was 46.7%; in assay [6] (setting [7]), -17%; in assay [6] (setting [8]), 16%; in assay [6] (at 50.0 µM), 41.8%.

As to `CC1=CC(=O)[C@@H](O)[C@]2(C)[C@H]3[C@@]4(O)OC[C@]35[C@H]([C@@H](C)[C@H]4O)[C@@H](OC(=O)C(C)(C)CO)C(=O)O[C@@H]5C[C@@H]12`, the growth inhibition in assay [1] (setting [7]) is 10%; in assay [1] (setting [8]), 44%; in assay [1] (at 50.0 µM), 90.7% (active); in assay [2] (setting [7]) it was 15%; in assay [2] (setting [8]), 45%; in assay [2] (at 50.0 µM) it was 90.8% (active). Moreover, the growth inhibition in assay [3] (setting [7]) was 6%; in assay [3] (setting [8]) it was 40%; in assay [3] (at 50.0 µM) it was 88.3% (active); in assay [4] (setting [7]), 17%; in assay [4] (setting [8]), 51%; in assay [4] (at 50.0 µM), 90.5% (active). In addition, the growth inhibition in assay [5] (setting [7]) is 6%; in assay [5] (setting [8]), 39%; in assay [5] (at 50.0 µM) it was 92.2% (active); in assay [6] (setting [7]) it was 6%; in assay [6] (setting [8]) it was 51%; in assay [6] (at 50.0 µM), -7.05%.

Take `O=CC(O)CN1CCCC1` (stereo not given): the growth inhibition in assay [1] (setting [7]) was -2%; in assay [1] (setting [8]), 11%; in assay [1] (at 50.0 µM) it was 49.6%; in assay [2] (setting [7]), 0%; in assay [2] (setting [8]), 14%; in assay [2] (at 50.0 µM) it was 53.2%. The growth inhibition in assay [3] (setting [7]) was 2%; in assay [3] (setting [8]), 8%; in assay [3] (at 50.0 µM) it was 87.7% (active); in assay [4] (setting [7]), -4%; in assay [4] (setting [8]) it was 6%; in assay [4] (at 50.0 µM), 96.8% (active). The growth inhibition in assay [5] (setting [7]) was -4%; in assay [5] (setting [8]) it was 25%; in assay [5] (at 50.0 µM), 12.7%; in assay [6] (setting [7]) it was 1%; in assay [6] (setting [8]) it was 16%; in assay [6] (at 50.0 µM), 92.9% (active).
